# Data as given in PubChem BioAssay AID589 (National Center for Advancing Translational Sciences (NCATS), 2007).
# Hit rate of the full screen: of about 59,000 compounds, about 6,200 (11%) were called active. About 9% were inconclusive and are not listed. Rule as the data show it: active = max dye-equivalent concentration above about 10 nM; inconclusive = mostly about 1.1 nM to 9.6 nM; inactive = weaker than that. The list comes from a sample in which actives are over-represented; it also holds similar structures and randomly drawn compounds.
# Assay: qHTS Assay for Spectroscopic Profiling in 4-MU Spectral Region
# Conditions: compound autofluorescence, 340/450 nm, 4-MU equivalents; hits give high values
# Procedure, shortened: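 Compounds in 100 mM Tris, pH 8.0, sat 15 min at room temperature before fluorescence was read at 340 nm excitation/450 nm emission; a per-plate six-point 4-MU standard curve converted signals to dye-equivalent concentration at each compound concentration.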
row,SMILES,max dye-equivalent concentration
1,CCC(c1nnnn1Cc1ccccc1)N(Cc1cc2cc(OC)ccc2[nH]c1=O)CC1CCCO1 (stereo unspecified),32 nM (active)
2,COCCCn1c2nc3ccccc3nc2c2c(=O)n(Cc3ccc(Cl)cc3)c(C)nc21,320 nM (active)
3,Cc1cc(N2CCCC2)n2nc(C)c(-c3ccccc3)c2n1,660 nM (active)
4,CC(C)c1nc(N2CCOCC2)c(C#N)c2c1COC(C)(C)C2,140 nM (active)
5,COc1ccc(S(=O)(=O)Nc2ccc3c(c2)OCO3)cc1Cl,inactive
6,Cc1cc2nc(-c3ccc(NC(=O)c4cccnc4)cc3)oc2cc1C,15 nM (active)
7,O=C(COc1ccccc1F)NC1CC1,inactive
8,CCCCCCn1c(CN2CCCC(C)C2)nc2c1c(=O)n(C)c(=O)n2C (stereo unspecified),inactive
9,CC(Sc1nncn1C)C(=O)Nc1ccccc1-c1ccccc1 (stereo unspecified),inactive
10,CC(C)NC[C@H](O)c1ccc2ccccc2c1,inactive
11,Clc1ccccc1-c1cc(NCCN2CCOCC2)ncn1,inactive
12,O=C(Nc1ccc(F)cc1)c1cccnc1N1CCOCC1,inactive
13,CCNC(=O)c1c(O)c2cccc3c2n(c1=O)CC3,17 nM (active)
14,CCCOC(=O)C1=C(C)NC2=C(C(=O)C(C(=O)OC)C(C)C2)C1c1ccc(N(C)C)cc1 (stereo unspecified),23 nM (active)
15,COc1cccc(Cn2c(=O)cnc3cncnc32)c1,inactive
16,O=C(O)C1=CCCN(CCON=C(c2ccccc2)c2ccccc2)C1,inactive
17,c1ccc(CCn2nnnc2CN2CCN(C3CCCC3)CC2)cc1,inactive
18,COc1cc(Cl)cc(C2NC(=O)NC(C)=C2C(=O)NCc2ccccc2)c1O (stereo unspecified),inactive
19,CCN(CC(=O)Nc1ccc2c(c1)OCCO2)Cc1cc(=O)oc2cc(C)c(C)cc12,inactive
20,Cn1c(=O)n(C)c2cc(C(=O)Nc3ccc4c(c3)OCO4)ccc21,inactive
21,O=C(NCc1ccco1)c1nc(-c2ccccc2)n(-c2ccccc2)n1,inactive
22,COc1ccc(OC)c(NC(=O)CCN2CCC(C)CC2)c1,inactive

row,SMILES,max dye-equivalent concentration
1,COC(=O)Cc1nc2ccccc2[nH]1,inactive
2,Cc1cc(-n2nc(C)cc2C)n2ncc(-c3ccccc3)c2n1,inactive
3,Cn1nnc(NC(=O)CSc2ncn[nH]2)n1,inactive
4,COC(=O)c1ccccc1NC(=O)C1CCN(S(=O)(=O)c2cc(OC)ccc2OC)CC1,inactive
5,Nc1nc(SCCOc2ccccc2)n[nH]1,inactive
6,COc1ccc(OCCCON2C(=O)c3ccccc3C2=O)cc1,inactive
7,Cc1ccc(Cc2nc(-c3cccc(C)c3)no2)cc1,inactive
8,O=C(CSc1n[nH]c(-c2cccnc2)n1)Nc1ccnc2ccccc12,inactive
9,CCOC(=O)CN(C(=O)CN1CCOCC1)c1ccc(Br)cc1,inactive
10,Nc1nc2c(ncn2[C@H]2CC[C@@H](CO)O2)c(=O)n1C(=O)c1ccccc1,inactive
11,COC(=O)c1cc(C(=O)OC)cc(N2C(=O)CC(N3CCN(c4ccccc4)CC3)C2=O)c1 (stereo unspecified),inactive
12,COc1ccc(CC(=O)Nc2nc3n(n2)C(c2ccccc2)CC(=O)N3)cc1OC (stereo unspecified),inactive
13,Cc1ccc(-n2nc3cc(Cl)c(NC(=O)c4ccco4)cc3n2)cc1,54 nM (active)
14,COc1ccc(CNc2ncnc3ccc(-c4cccnc4)cc23)c(OC)c1,inactive
15,CCc1nnc(NC(=O)c2c(O)c3c([nH]c2=O)CCCC3)s1,inactive
16,O=C(Nc1ccc2c(c1)nc1n2CCCCC1)c1cc(S(=O)(=O)N2CCOCC2)ccc1Cl,inactive
17,O=C(Nc1c[nH]c(=O)[nH]c1=O)Oc1ccccc1,inactive
18,COC(=O)c1cccc(NC(=O)CSc2nc(C)cc(=O)[nH]2)c1,inactive
19,O=C(COC(=O)CCC(=O)c1cccs1)NCc1ccco1,inactive
20,CCCCNC(=O)c1c[nH]c2ccc(S(=O)(=O)Nc3ccc(OCC)cc3)cc2c1=O,inactive
21,CC(=O)N1CCC2(CC1)CCN(c1ccncc1)CC2,inactive
22,CCCCCOC(=O)C1=C(C)Nc2nnnn2C1c1ccc(OC)c(OC)c1OC (stereo unspecified),inactive

row,SMILES,max dye-equivalent concentration
1,O=S(=O)(/C=C/c1ccccc1)NCCc1ccccn1,inactive
2,CCOc1ccc(OCC)c(NC(=O)CSc2nnc(Cn3cnc4ccccc43)n2C)c1,inactive
3,CC1(c2ccccc2Cl)NC(=O)N(CC(=O)NC(=O)NCc2ccco2)C1=O (stereo unspecified),inactive
4,CCN(CC)CCN1C(=O)C(=O)/C(=C(/O)c2ccc(OC)c(OC)c2)C1c1ccccn1 (stereo unspecified),33 nM (active)
5,Cc1ccn2cc(-c3nonc3C)cc2c1,inactive
6,CC1CCCN(c2ccc(C(=O)NCCc3ccccc3)cn2)C1 (stereo unspecified),inactive
7,COc1cccc(CN2C(=O)CCC2(C)C(=O)NC2CCCCCC2)c1 (stereo unspecified),inactive
8,OCc1nc(CO)n(Cc2ccccc2)n1,inactive
9,COC(=O)N1CCC2(CCCN(Cc3ccccc3OC)C2)CC1,inactive
10,Fc1ccc(-c2ccc(-c3nn4c(-c5ccco5)nnc4s3)o2)cc1,51 nM (active)
11,COc1ccc(C(=O)N/N=C2/C(=O)c3c(C)cc(C)cc3CC2(C)C)cc1,inactive
12,COc1ccc(OCC(=O)OCCN(C)C)cc1,inactive
13,CCCN1CC=C2C(C#N)=C(N)C(C#N)(C#N)C(c3cc(OC)ccc3OC)C2C1 (stereo unspecified),120 nM (active)
14,CC(C)CCNC(=O)C1CCCN(S(=O)(=O)c2ccc(F)cc2)C1 (stereo unspecified),inactive
15,CC1Oc2ccccc2N(Cc2cccnc2)C1=O (stereo unspecified),inactive
16,CC1(C)Oc2ccc(C(=O)N3CCOCC3)cc2N(CC(=O)Nc2ccccc2)C1=O,inactive
17,NS(=O)(=O)c1cc2c(cc1Cl)NC(C(Cl)Cl)NS2(=O)=O (stereo unspecified),6500 nM (active)
18,O=S(=O)(O)c1ccc(O)c2ncccc12.O=S(=O)(O)c1ccc(O)c2ncccc12.[Zn],inactive
19,Cn1c(SCc2c(F)cccc2Cl)nnc1-c1cnccn1,17 nM (active)
20,CCOC(=O)CSc1nnc(-c2ccco2)n1C,inactive
21,COc1ccc(OC)c(NC(=O)CN2CCN(C(=O)c3ccco3)CC2)c1,inactive
22,CCOC(=O)c1c(NC(=O)CSc2nnc(C)c(=O)[nH]2)sc2c1CCC2,inactive
